# Assays:
# Assay in all cases: PBM binding z-score (relative to random genomic background probes); higher = stronger binding; sequences stand for … in GC…GCGATTGACAGCGTAGAATGAAGG
# [1] = tested on: RARb homodimer (NR concentration 270 nM)
# How it was run: (§1)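 Custom Agilent 4×180K protein-binding microarrays carried double-stranded probes. Their 34-nt variable regions held direct-repeat seeds, single-nucleotide variants, half-site ablations and random human genomic background sequences. Arrays were incubated 1 h with ligand-free nuclear receptor dimers in PBS pH 7.4, 2% milk, 0.02% Triton X-100, 1 mM DTT, 0.2 mg/mL BSA and 0.4 mg/ml salmon testes DNA. Antibodies against each partner (one per run) detected binding, and scanned fluorescence was regression-normalized. Binding z-scores use random background probes as reference.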
# [2] = tested on: RARg:RXRa (NR concentration 270 nM, RXRa partner concentration 90 nM)
# How it was run: as §1
# [3] = tested on: RARg homodimer (NR concentration 270 nM)
# How it was run: as §1
# [4] = tested on: RXRa DBDmut IVT, anti-RXR (DBD mutation: RXRa K156A/R161A, NR concentration 90 nM)
# How it was run: as §1
# [5] = tested on: RXRa homodimer (NR concentration 180 nM)
# How it was run: as §1
# [6] = tested on: THRa:RXRa (NR concentration 90 nM, RXRa partner concentration 90 nM)
# How it was run: as §1
# [7] = tested on: THRa homodimer (NR concentration 90 nM)
# How it was run: as §1
# [8] = tested on: VDR homodimer (NR concentration 270 nM)
# How it was run: as §1
Sequence,PBM binding z-score [1],PBM binding z-score [2],PBM binding z-score [3],PBM binding z-score [4],PBM binding z-score [5],PBM binding z-score [6],PBM binding z-score [7],PBM binding z-score [8]
ACCTCTAGGTAAAAGTTCAGTGAATCCCGAGGAT,2.22,1.17,1.56,0.969,1.22,0.914,-0.324,1.21
ATCGAAAGGTCGTGAGGTCAGTATACAGAAAGGC,4.83,6.17,5.53,2.13,6.57,4.25,3.19,3.51
GATACAGGATCAAGGCCAGAGTACGCGTATTGAT,0.0211,0.189,0.325,-0.499,0.195,-0.265,-0.214,0.147
CCGCGTAGGTTATGGGGCATTCAGGCAACGGTGA,1.05,0.489,0.397,-0.64,0.576,0.529,0.176,-0.154
ACAGACAGGTGAGTGATGGTAACTCAGCTGGACG,-0.167,0.351,0.407,-0.204,0.27,-0.225,-0.414,-0.122
CGAACTAGGTCAGAACAGGCCAGTGAAGGATGAT,2.09,2.58,2.86,0.213,1.28,2.53,-0.201,-0.281
GTACCAACGTGAATAGGTCGTTGATGAGTAGGCG,0.16,0.141,0.237,-0.361,0.489,-0.22,-1.03,-0.24
TTTTGTAGATCAGCAGGTTAAGAAAGCTGGCCAA,0.145,-0.111,-0.252,-0.708,0.104,0.144,-0.308,-0.168
TCTTGTAGATCAACAGGAGGGTAAGAAAGATCGA,-0.229,0.172,0.108,0.172,0.0944,-0.144,-1.1,-0.319
TCTCGGAGGACACGAAAGCTCAGAGCTCGACATC,0.352,0.462,1.19,0.558,-0.227,1.23,0.151,-0.801
TCTTGTAGATCAATAGAGGTTTAGAAAGTGCGCT,-0.294,-0.0286,-0.308,0.603,0.0167,0.294,-0.767,0.0472
TCATATAGGTAAATGCCAGGTGAAAGTCCGATCT,0.815,0.611,0.433,1.64,0.912,2.02,1.33,0.435
TCGAGTAGGTTACCAATGGCGCATTCAGCTTTCT,0.00418,0.036,0.0712,0.461,0.351,-0.246,-0.453,-0.613
TCTGCTAGGTCAGTTGGTCAACTAACGAGCTGCC,2.71,2.82,3.64,0.186,1.03,1.43,-0.321,-0.774
TCTATTAGTTGATTAGGGCAACCCAAACAGCGGA,0.891,0.877,0.646,1.04,0.612,0.77,0.499,0.49
ATCGAAAGATCGAAGGTGAGTATACCCACCCGAA,-0.186,0.34,0.489,-0.722,0.765,0.17,-0.601,-0.259
GCTAGCAGGCCATTTGGGTCAGTCAATGACGGGC,1.42,0.49,1.01,-0.27,0.218,0.812,-0.371,-0.151
TCAGACAGGTGAAGGTAACTCGGGTACGCAGTCG,1.04,0.783,0.664,1.16,1.23,1.66,0.72,0.873
CCTAGCTGGTCAAGGTCACACACGCTATAGGTAC,4.06,4.56,4.74,1.82,4.92,3.97,3.76,2.88

Sequence,PBM binding z-score [1],PBM binding z-score [2],PBM binding z-score [3],PBM binding z-score [4],PBM binding z-score [5],PBM binding z-score [6],PBM binding z-score [7],PBM binding z-score [8]
ATTATTAGTTGAGACGAGGGCAACCGATAGGTTG,1.64,1.02,1.18,0.511,0.708,2.79,0.878,1.63
TCAAGTTGGTCAAAGGTCACACACTCGAAATGCG,5.19,7.2,6.47,2.15,8.37,4.16,1.86,2.4
TCTGCTAGGTCAGTTGGTCGGCTAACGAGCTGCC,2.21,2.28,3.11,0.384,0.902,1.17,-0.205,-1.1
CATACAGGGTCAGCTAGGCCAGAATAGGGACGGC,3.37,4.33,4.34,1.53,4.26,3.04,1.13,0.805
CAAACTAGATCACAGAGGTCAAAGTCCGTGCGTA,4.34,4.96,4.25,2.41,5.63,3.64,1.29,5.11
CCTAGTTGGTCAGGAGGTCTCACACCGGATATGA,1.11,0.617,0.718,-0.451,0.298,0.191,0.505,0.261
CTCGAAAGCTCGTGCTCAGGTGAGTATACCAAAC,-0.48,-0.629,-0.592,-0.295,-0.748,0.472,0.274,-0.591
CCGAGCAGGCCAGGGTCACTCAAGCATTTCGCTT,2.91,3.13,2.66,0.694,3.6,2.91,1.02,1.31
ATCTATAGGTAACAAGTTCAGTGAAAGAGAGGAC,2.01,1.61,1.59,1.56,1.19,1.33,0.91,2.47
CCTCGCAGGCCAGGGTCACTCAAGCATTTCGCTT,2.71,2.93,2.2,0.363,3.06,2.84,1.2,1.43
ATATGTAGGTTACATCCGTGTCATTCAGGCTATG,1.2,1.59,1.21,1.02,1.08,1.4,0.344,0.511
ATATGTAGTTTAAGGGTCATTCAGGTTGGTTCGC,3.9,3.91,2.88,2.39,4.82,3.37,1.71,4.96
TCTTGTAGATCAGCAGGTGAAGAAAGCTGGCCAA,-0.153,-0.237,-0.356,0.475,0.184,0.0556,-0.332,-0.766
CTCGAAAGGTCGGTTGAGCTGAGTATACGGATAA,1.27,2.09,2.29,0.709,1.74,0.825,-0.574,-0.476
TCATATAGGTAACGGTGAAAGTCGAACGATATGA,-0.17,0.474,0.423,0.399,0.79,-0.0623,-0.6,-0.165
GGTAGTTGGTCAGTAAAAGGTCACACACCGGTCG,5.4,5.49,4.84,-0.0829,5.45,3.72,2.3,2.2
ATATGTAGGTTACATTCGGGTCATTCAGGCTATG,2.86,3.72,2.05,1.74,3.03,3.99,3.23,3.31
CTACCAAGGCGAACAAGGTCGTTGATTACTATTC,0.781,0.29,0.0992,0.854,0.744,2.38,0.72,1.38
CCTTACGGGTGAAGGTTATAGCACGGGTGGTACG,0.868,0.873,0.868,-1.61,1.23,0.509,0.0246,-0.283

Sequence,PBM binding z-score [1],PBM binding z-score [2],PBM binding z-score [3],PBM binding z-score [4],PBM binding z-score [5],PBM binding z-score [6],PBM binding z-score [7],PBM binding z-score [8]
GGAACAAGGGCAAAGTTGATAGCATCTGTCGACG,1.5,1.92,1.83,1.5,1.27,0.979,-0.125,0.766
TCTATCAGTTGATTAGGGCAACCGAAACAGCGGA,0.548,0.522,0.467,0.825,0.276,0.643,-0.0881,-0.1
TCTTGTAGATAAAAGGTTAAGAAAGCCGAAGCCT,1.42,1.43,0.971,1.2,2.28,1.14,-0.62,0.00564
GCTATTAGTTGAAAGGGCAACAGAATGATTCTCG,1.87,1.36,1.47,0.874,1.24,0.672,-0.526,0.397
TCTCGGAGGACACAAAAGGTCAGAGCTCGACATC,4.4,4.67,4.91,1.15,3.9,3.41,1.1,1.02
TATCCTAGGTCATGGGCCAGTATACCACGCGAAC,3.35,4.47,5.04,0.933,3.99,3.54,2.41,1.05
AGAATGAGGGTATACGTAGATCAGGGAAGAAAGT,0.451,0.26,0.277,0.799,0.262,0.252,0.0652,0.45
CATACAGGGTCAGCTTGGCCAGAGTAGGGACGGC,3.06,4.12,4.29,1.58,4.13,2.85,0.515,0.849
TATACAGGGTCGAAGGCCAGAGTACGAATGTCGA,1.26,1.87,1.72,0.491,2.32,1.16,-0.382,1.23
GCTTCTAGATCAAGGTTAAGAAAGACTAAGCTAA,0.106,0.25,0.347,0.0774,0.547,1.16,-0.453,-0.36
TGAGTGAGGTTATAAGATCAGGGAACGTTGCAAA,0.44,1.43,1.12,0.109,1.88,1.59,0.117,0.655
CCTCGGAGGACAAGAGGAGGTCAGAGCTGCCAGA,2.96,2.87,2.83,0.0626,1.58,2.55,0.679,0.697
GCATATGGGTAATACAAGGTGAAAGTCCGATTGT,0.725,0.405,0.402,0.208,0.486,3.98,0.841,0.115
GGAACGAGGGCATTCGAGATGATAGCATGGCGAT,0.609,1.13,1.65,3.05,1.02,1.44,-0.487,2.01
CTCGAAATGTCGTGCTCAGGTGAGTATACCAAAC,0.0938,0.145,0.0439,0.155,-0.16,1.53,0.939,0.16
GCTGCTAGGTCAACTGATGGTTAGCTAAAGCTCG,3.25,4.51,5.52,1.85,2.81,2.94,0.862,-0.316
ATCTCTAGGTAAAGTTTAGTGAAAGATCGATAGA,0.401,0.251,0.558,0.303,0.0525,0.362,0.126,0.236
CTTACTGGGCCAAAAAGGTCATTGATGCCGATAA,4.5,4.8,4.65,1.08,5.37,3.21,0.313,2.72
CGTAGCAGGCCAGGGTCACTCAAGCATTTCGCTT,2.51,3.02,2.53,0.749,3.36,2.84,1.33,1.18

# Source: the supplement of paper PMC6555819
